Laboratory results: ChEMBL document CHEMBL1961873, “Compounds: GSK PKIS; Assays: Nanosyn kinase panel” (2012)

How the values were obtained:
[1] = molecular target: T1, Inhibitor of nuclear factor kappa-B kinase subunit epsilon (Homo sapiens) (UniProt Q14164); settings: at 1 µM;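 further: reported values are averaged percent inhibition figures against human IKKε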
T1 sequence (whole entry): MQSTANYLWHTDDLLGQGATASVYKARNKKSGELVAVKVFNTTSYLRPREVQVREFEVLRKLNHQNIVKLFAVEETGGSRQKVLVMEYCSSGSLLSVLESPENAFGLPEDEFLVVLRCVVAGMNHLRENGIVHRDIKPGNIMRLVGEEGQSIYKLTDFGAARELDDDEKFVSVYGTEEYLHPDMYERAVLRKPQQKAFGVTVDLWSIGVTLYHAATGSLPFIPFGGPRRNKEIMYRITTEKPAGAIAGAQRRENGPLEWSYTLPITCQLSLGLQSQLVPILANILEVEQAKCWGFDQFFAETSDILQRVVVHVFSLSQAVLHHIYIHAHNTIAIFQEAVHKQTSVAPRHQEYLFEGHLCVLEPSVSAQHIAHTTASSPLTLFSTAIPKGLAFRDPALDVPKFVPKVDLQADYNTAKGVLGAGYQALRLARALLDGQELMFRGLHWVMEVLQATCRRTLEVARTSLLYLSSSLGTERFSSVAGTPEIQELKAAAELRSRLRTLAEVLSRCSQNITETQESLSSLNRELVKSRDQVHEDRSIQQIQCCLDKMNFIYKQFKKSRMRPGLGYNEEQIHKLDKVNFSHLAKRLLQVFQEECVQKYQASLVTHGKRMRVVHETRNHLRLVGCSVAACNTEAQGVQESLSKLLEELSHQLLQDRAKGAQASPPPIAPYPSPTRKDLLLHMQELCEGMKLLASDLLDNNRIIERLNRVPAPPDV

[2] = molecular target: T2, Serine/threonine-protein kinase Nek1 (Homo sapiens) (UniProt Q96PY6); settings: at 0.1 µM
T2 sequence (whole entry): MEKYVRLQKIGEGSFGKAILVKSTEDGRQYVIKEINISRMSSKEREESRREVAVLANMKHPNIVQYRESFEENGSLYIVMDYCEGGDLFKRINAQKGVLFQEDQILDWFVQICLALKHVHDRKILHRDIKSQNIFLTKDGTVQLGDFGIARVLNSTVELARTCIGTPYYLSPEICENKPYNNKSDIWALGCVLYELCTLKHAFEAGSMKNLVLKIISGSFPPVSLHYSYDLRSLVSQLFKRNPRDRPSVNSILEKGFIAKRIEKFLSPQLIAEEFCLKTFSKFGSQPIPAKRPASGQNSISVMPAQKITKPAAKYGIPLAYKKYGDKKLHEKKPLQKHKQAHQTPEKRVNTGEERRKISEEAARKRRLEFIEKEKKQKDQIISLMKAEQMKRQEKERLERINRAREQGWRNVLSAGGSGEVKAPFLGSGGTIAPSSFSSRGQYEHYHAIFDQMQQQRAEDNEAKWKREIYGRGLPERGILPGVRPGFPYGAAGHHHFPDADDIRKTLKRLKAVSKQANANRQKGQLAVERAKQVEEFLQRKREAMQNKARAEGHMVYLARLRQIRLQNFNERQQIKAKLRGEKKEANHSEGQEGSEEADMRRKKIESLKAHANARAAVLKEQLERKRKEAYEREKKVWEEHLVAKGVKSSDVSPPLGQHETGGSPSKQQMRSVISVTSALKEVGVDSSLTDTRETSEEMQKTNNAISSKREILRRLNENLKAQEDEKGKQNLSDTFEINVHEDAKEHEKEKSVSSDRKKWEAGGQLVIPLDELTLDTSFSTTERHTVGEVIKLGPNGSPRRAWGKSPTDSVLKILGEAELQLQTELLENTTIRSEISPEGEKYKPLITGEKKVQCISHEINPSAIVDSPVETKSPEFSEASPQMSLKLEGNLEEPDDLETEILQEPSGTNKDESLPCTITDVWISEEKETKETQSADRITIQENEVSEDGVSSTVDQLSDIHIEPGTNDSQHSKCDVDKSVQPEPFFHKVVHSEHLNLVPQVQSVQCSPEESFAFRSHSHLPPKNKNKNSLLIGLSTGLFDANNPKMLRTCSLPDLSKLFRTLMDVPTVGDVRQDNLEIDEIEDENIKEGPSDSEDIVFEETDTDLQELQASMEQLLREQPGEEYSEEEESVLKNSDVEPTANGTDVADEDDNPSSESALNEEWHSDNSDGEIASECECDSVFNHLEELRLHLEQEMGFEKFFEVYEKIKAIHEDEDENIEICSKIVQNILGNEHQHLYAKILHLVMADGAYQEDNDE

[3] = molecular target: T2, Serine/threonine-protein kinase Nek1 (Homo sapiens); settings: at 1 µM
[4] = molecular target: T3, Serine/threonine-protein kinase Nek2 (Homo sapiens) (UniProt P51955); settings: at 0.1 µM
T3 sequence (whole entry): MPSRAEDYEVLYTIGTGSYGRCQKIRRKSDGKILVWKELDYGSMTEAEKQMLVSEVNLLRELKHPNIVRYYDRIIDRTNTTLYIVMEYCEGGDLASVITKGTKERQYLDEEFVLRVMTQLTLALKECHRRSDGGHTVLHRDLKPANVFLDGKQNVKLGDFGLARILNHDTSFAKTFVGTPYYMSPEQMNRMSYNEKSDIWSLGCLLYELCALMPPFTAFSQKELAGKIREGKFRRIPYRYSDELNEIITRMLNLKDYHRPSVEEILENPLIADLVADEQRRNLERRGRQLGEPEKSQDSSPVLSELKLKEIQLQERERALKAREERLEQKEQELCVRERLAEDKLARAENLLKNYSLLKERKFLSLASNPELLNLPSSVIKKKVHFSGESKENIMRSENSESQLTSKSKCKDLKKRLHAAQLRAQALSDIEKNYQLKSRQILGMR

[5] = molecular target: T3, Serine/threonine-protein kinase Nek2 (Homo sapiens); settings: at 1 µM
[6] = molecular target: Serine/threonine-protein kinase Nek6 (Homo sapiens) (UniProt Q9HC98); settings: at 0.1 µM
Chain of Serine/threonine-protein kinase Nek6 (Homo sapiens) (Q9HC98 whole entry): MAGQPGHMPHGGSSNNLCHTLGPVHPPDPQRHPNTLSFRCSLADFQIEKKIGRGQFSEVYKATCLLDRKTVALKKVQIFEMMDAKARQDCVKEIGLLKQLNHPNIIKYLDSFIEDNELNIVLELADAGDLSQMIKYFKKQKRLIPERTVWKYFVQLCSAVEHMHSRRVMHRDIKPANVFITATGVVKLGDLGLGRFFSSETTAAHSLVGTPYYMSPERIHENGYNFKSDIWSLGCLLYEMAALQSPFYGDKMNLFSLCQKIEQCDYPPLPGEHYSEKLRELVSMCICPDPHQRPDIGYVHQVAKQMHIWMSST

[7] = molecular target: Serine/threonine-protein kinase Nek6 (Homo sapiens) (UniProt Q9HC98); settings: at 1 µM
[8] = molecular target: Serine/threonine-protein kinase Nek7 (Homo sapiens) (UniProt Q8TDX7); settings: at 0.1 µM
Chain of Serine/threonine-protein kinase Nek7 (Homo sapiens) (Q8TDX7 whole entry, looked up): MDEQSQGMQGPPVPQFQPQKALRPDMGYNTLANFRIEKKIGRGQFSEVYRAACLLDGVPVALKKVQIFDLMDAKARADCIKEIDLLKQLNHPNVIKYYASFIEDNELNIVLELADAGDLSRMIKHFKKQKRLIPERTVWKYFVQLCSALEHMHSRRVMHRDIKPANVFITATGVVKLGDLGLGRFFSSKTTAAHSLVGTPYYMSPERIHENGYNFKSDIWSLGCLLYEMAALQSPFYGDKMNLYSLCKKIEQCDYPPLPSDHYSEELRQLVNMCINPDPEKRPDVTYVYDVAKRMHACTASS

[9] = molecular target: Serine/threonine-protein kinase Nek7 (Homo sapiens) (UniProt Q8TDX7); settings: at 1 µM
[10] = molecular target: T4, Serine/threonine-protein kinase Nek9 (Homo sapiens) (UniProt Q8TD19); settings: at 0.1 µM
T4 sequence (whole entry): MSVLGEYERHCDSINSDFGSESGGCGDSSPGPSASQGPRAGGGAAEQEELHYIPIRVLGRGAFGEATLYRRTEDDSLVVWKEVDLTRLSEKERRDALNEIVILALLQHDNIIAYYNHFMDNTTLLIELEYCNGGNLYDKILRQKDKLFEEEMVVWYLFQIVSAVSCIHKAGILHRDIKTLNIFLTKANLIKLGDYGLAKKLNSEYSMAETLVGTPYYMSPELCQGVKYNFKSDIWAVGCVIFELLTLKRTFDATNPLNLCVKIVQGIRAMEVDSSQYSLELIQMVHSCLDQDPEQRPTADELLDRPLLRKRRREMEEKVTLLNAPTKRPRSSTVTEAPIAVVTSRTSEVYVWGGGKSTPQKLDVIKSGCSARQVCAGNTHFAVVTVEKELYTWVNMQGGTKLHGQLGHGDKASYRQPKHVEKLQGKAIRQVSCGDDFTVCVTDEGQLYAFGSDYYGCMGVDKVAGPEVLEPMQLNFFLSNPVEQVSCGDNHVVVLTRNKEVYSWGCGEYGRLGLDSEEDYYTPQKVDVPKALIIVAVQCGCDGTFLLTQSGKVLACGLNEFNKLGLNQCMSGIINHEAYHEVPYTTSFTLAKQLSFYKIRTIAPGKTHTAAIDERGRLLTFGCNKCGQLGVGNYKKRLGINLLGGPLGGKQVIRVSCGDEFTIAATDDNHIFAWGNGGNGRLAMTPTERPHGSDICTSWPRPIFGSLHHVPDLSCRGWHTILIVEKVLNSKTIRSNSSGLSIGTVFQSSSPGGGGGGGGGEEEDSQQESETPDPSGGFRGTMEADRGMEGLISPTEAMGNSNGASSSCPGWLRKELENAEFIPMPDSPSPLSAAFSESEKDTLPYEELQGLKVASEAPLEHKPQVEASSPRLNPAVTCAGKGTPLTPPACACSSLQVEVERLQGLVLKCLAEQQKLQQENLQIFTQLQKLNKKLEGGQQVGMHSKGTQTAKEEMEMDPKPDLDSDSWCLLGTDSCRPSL

[11] = molecular target: T4, Serine/threonine-protein kinase Nek9 (Homo sapiens); settings: at 1 µM
[12] = molecular target: Serine/threonine-protein kinase PLK1 (Homo sapiens) (UniProt P53350); settings: at 0.1 µM
Chain of Serine/threonine-protein kinase PLK1 (Homo sapiens) (P53350 whole entry): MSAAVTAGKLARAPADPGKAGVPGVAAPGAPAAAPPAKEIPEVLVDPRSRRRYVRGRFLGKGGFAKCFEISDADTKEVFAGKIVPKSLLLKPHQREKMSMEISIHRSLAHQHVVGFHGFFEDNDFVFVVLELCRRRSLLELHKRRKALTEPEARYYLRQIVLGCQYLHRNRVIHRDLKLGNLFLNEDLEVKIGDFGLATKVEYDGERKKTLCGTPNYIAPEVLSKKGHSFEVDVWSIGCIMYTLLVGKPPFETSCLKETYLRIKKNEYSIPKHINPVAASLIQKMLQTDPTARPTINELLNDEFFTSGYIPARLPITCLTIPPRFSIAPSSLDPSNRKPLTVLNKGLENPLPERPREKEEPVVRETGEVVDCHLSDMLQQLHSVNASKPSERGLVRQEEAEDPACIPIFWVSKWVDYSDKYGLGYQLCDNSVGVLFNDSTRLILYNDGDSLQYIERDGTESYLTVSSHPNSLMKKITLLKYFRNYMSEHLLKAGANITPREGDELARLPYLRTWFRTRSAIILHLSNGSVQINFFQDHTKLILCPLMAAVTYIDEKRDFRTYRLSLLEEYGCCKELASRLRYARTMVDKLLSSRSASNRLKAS

[13] = molecular target: Serine/threonine-protein kinase PLK1 (Homo sapiens) (UniProt P53350); settings: at 1 µM
[14] = molecular target: T5, Dual specificity protein kinase TTK (Homo sapiens) (UniProt P33981); settings: at 0.1 µM
T5 sequence (whole entry): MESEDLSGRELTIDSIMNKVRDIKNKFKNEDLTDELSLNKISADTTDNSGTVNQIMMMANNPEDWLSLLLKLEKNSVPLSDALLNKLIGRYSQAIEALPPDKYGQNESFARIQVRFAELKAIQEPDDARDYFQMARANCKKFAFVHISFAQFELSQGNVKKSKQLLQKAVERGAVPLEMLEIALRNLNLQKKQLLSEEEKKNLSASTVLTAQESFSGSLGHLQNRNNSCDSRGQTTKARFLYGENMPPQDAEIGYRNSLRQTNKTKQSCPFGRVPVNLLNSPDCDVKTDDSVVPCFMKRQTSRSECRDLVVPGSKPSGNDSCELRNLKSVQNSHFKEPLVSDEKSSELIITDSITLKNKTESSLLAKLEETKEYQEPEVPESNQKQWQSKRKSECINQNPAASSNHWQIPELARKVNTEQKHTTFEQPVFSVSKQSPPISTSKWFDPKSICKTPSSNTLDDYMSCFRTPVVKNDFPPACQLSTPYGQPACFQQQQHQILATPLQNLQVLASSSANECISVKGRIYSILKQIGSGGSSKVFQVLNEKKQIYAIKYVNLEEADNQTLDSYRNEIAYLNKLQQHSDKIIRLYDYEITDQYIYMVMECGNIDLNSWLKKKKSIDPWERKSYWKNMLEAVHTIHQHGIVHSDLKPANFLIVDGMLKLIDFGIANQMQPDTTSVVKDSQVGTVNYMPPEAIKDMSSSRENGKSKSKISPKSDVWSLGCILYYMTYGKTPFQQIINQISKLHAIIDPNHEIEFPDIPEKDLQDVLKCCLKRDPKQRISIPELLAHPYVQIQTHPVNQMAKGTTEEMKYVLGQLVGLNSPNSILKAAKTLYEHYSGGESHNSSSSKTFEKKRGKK

[15] = tested on: T6, Receptor-type tyrosine-protein kinase FLT3 (Homo sapiens), P36888 [D835Y]; settings: at 1 µM
T6 sequence (whole entry): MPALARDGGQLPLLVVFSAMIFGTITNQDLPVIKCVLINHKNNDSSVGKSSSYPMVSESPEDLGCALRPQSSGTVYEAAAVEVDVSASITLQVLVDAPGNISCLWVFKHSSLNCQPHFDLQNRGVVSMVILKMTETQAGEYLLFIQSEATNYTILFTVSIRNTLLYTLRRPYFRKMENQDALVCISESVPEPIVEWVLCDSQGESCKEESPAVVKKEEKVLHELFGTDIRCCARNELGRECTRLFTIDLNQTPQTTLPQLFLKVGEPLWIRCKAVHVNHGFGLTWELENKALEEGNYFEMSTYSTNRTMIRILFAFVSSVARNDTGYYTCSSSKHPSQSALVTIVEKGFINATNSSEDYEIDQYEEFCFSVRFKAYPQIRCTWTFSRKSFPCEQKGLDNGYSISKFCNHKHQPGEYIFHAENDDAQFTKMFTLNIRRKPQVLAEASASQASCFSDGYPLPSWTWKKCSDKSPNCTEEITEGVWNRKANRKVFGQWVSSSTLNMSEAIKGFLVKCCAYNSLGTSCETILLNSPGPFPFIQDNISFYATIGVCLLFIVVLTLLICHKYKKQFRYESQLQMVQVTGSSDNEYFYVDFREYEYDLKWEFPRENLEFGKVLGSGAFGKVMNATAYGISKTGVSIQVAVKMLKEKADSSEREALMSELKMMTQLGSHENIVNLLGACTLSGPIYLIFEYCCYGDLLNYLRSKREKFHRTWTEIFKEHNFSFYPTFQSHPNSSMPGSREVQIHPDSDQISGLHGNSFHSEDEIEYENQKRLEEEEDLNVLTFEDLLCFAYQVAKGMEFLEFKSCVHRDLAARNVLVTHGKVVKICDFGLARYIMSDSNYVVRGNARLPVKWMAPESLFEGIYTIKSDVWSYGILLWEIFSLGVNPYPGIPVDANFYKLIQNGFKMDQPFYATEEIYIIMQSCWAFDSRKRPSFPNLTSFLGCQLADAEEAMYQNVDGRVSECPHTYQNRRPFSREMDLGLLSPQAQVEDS

[16] = molecular target: Vascular endothelial growth factor receptor 3 (Homo sapiens) (UniProt P35916); settings: at 0.1 µM
Chain of Vascular endothelial growth factor receptor 3 (Homo sapiens) (P35916 whole entry): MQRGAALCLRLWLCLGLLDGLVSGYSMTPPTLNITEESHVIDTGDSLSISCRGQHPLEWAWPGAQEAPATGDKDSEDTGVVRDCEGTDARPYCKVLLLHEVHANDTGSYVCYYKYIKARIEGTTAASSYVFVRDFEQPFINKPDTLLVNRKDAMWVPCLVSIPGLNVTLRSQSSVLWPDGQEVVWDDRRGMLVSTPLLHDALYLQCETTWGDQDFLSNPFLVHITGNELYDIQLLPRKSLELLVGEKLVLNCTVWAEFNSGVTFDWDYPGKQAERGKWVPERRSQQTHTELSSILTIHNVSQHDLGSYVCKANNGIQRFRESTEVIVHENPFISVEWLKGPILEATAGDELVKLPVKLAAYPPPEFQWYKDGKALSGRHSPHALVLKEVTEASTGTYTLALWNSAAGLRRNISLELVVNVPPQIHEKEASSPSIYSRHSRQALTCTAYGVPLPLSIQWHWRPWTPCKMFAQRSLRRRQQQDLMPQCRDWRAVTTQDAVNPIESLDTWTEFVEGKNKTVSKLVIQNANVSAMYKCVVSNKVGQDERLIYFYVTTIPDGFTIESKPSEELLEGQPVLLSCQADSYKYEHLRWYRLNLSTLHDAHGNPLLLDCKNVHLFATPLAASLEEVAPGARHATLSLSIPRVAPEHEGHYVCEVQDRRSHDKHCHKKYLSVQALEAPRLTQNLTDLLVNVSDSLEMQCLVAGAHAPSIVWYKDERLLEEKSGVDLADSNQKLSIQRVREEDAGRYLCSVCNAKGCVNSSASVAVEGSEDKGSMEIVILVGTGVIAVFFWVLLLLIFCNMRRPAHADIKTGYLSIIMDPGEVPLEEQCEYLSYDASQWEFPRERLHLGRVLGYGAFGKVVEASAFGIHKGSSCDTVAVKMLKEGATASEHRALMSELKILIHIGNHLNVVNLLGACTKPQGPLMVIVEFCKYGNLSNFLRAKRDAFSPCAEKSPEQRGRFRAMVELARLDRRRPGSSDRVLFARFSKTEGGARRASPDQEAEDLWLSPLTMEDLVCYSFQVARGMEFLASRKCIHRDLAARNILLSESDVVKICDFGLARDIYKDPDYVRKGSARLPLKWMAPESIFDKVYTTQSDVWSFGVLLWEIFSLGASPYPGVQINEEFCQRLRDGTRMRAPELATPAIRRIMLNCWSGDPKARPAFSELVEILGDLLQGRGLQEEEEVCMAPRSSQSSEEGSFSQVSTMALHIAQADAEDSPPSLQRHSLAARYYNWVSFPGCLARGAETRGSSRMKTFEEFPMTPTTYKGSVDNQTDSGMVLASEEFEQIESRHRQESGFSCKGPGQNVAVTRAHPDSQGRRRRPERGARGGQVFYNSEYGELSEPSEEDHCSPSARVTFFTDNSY

[17] = molecular target: Vascular endothelial growth factor receptor 3 (Homo sapiens) (UniProt P35916); settings: at 1 µM
[18] = molecular target: Macrophage colony-stimulating factor 1 receptor (Homo sapiens) (UniProt P07333); settings: at 0.1 µM
Chain of Macrophage colony-stimulating factor 1 receptor (Homo sapiens) (P07333 whole entry): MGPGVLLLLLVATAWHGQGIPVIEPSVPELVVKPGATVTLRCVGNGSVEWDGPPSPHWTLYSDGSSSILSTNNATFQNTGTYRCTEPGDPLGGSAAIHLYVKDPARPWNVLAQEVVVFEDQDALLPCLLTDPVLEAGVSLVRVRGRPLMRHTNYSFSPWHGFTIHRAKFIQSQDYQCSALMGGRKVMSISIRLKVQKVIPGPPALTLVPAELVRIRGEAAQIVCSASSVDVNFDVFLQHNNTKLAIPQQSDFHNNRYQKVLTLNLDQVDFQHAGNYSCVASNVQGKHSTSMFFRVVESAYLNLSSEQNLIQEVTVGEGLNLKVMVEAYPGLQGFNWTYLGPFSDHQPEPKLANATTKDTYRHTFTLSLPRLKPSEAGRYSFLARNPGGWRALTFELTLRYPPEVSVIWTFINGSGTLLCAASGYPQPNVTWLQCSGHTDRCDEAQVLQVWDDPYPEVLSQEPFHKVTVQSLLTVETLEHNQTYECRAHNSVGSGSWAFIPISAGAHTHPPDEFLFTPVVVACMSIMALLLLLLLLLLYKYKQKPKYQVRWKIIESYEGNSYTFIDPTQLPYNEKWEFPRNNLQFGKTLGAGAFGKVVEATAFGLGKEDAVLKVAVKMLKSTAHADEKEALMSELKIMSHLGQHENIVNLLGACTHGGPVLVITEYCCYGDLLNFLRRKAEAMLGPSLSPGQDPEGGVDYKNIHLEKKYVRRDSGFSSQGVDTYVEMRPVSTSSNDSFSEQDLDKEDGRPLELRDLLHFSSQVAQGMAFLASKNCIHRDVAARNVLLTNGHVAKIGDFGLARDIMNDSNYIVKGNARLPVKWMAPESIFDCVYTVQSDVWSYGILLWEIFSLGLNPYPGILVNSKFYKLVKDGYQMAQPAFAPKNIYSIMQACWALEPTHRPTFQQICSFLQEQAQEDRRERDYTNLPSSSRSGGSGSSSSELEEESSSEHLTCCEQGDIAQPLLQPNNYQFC

[19] = molecular target: Macrophage colony-stimulating factor 1 receptor (Homo sapiens) (UniProt P07333); settings: at 1 µM
[20] = molecular target: Tyrosine-protein kinase Fyn (Homo sapiens) (UniProt P06241); settings: at 0.1 µM
Chain of Tyrosine-protein kinase Fyn (Homo sapiens) (P06241 2-537 limits assumed): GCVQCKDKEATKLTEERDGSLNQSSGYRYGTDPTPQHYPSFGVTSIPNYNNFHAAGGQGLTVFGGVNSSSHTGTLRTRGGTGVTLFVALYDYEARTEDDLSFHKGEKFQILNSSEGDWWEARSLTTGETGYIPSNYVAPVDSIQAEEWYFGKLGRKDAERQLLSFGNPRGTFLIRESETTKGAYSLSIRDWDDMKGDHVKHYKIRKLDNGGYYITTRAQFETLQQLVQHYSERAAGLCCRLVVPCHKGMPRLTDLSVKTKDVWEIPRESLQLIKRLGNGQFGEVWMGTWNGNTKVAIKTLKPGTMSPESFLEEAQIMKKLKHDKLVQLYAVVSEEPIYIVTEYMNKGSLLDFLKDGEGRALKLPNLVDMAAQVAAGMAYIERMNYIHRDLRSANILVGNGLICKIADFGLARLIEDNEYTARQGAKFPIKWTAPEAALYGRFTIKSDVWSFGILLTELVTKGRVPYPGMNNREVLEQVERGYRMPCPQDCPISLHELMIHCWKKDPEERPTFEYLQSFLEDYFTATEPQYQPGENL

Question: Which results are given for `COc1ccc2[nH]c3c4[nH]c5ccc(OC)cc5c4c4c(c3c2c1)C(=O)NC4=O`?
Answer: inhibition [1]: 36.3%; inhibition [2]: 0.76%; inhibition [3]: 1.99%; inhibition [4]: 4.36%; inhibition [5]: 5.74%; inhibition [6]: 5.36%; inhibition [7]: 5.14%; inhibition [8]: 3.71%; inhibition [9]: 5.28%; inhibition [10]: 2.96%; inhibition [11]: 2.1%; inhibition [12]: 3.01%; inhibition [13]: 9.29%; inhibition [14]: 15.5%; inhibition [15]: 92.7%; inhibition [16]: 18.5%; inhibition [17]: 63.5%; inhibition [18]: 12.9%; inhibition [19]: 50.9%; inhibition [20]: 3.62%
